PMC5540273 (PLoS ONE, 2017)

tested on: p38-delta; settings: concentration: 1 μM, replicates: in singlicate; n = 1
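Further: KINOMEscan kinase panel screen.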

Row | Structure (SMILES) | %Inh [%]
1 | O=C(Nc1cccc(-c2nn3ccccc3c2-c2ccnc(Nc3cccc(F)c3)n2)c1)c1c(F)ccc(F)c1Cl [GSK357952] | 36
2 | c1ccc(-c2cnc3nccnn23)cc1 [AH20685] | 20
3 | CN(c1ccc(NC(=O)Nc2cc(C(F)(F)F)ccc2F)cc1)c1ccnc(Nc2ccc(S(N)(=O)=O)cc2)n1 [GW809893] | 91.7
4 | O=C(Nc1n[nH]c2cc(-c3ccoc3)ccc12)C1CC1 [SB-738481] | 0
5 | C[C@@H]1CC[C@@H](C(=O)Nc2ccccc2)CN1c1cc(-c2ccc3c(N)n[nH]c3c2)nc(N)n1 [GSK2286062] | 13
6 | O=C(Nc1cccc(-c2nn3ncccc3c2-c2ccnc(Nc3ccccc3)n2)c1)c1c(F)cccc1F [GSK198271] | 77
7 | COc1cccc(NC(=O)NC2CCN(c3ccnc(Nc4cc(OC)c(OC)c(OC)c4)n3)C2)c1 (centres unmarked) [GSK1379763] | 8
8 | CN1CCN(CCCNc2nccc(-c3c(-c4ccc(F)cc4)nn4cc(C(F)(F)F)ccc34)n2)CC1 [GW621581] | 12
9 | Nc1n[nH]c2cnc(-c3ccccc3)cc12 [SB-642124] | 28
10 | Cc1occc1-c1ncc(OC[C@@H](N)Cc2c[nH]c3ccccc23)cc1-c1ccc2[nH]nc(C)c2c1.O=C(O)C(F)(F)F [GSK682037] | 73
11 | Cl.NC(=O)c1cccc(Nc2nccc(Nc3ccc(Oc4c(Cl)cccc4Cl)c(Cl)c3)n2)c1 [GW659009] | 0
12 | CCCCc1nn2ncccc2c1-c1ccnc(Nc2ccc(N3CCN(C)CC3)cc2)n1 [GW684941] | 21
13 | CCc1ccc(-c2ccc3c(c2)-c2c(cnn2C)S(=O)(=O)N3C)cc1 | 23
14 | c1ccc(-c2n[nH]cc2Nc2ccnc3ccccc23)nc1 [GW694077] | 0
15 | c1ccc(Oc2ccc(Nc3ccnc4cc(-c5ccc(CNCCN6CCOCC6)o5)ccc34)cc2)nc1 [GW567145] | 0
16 | Cn1cc(-c2[nH]c3cc(NC(=O)[C@H](N)C4CCCCC4)cc4c3c2C=NNC4=O)cn1 | 0

Row | Structure (SMILES) | %Inh [%]
17 | FC(F)(F)c1ccc(/C=C/c2cncnc2Nc2ccc3[nH]c(Cc4ccccc4)nc3c2)cc1 [GW709199] | 0
18 | COc1cc2c(cc1OCCN1CCNCC1)ncc1c3ccc(C#N)cc3[nH]c21 | 0
19 | CC(=O)N1CCN(c2ccc(Nc3nccc(-c4sc(C(C)C)nc4-c4cccc(NS(=O)(=O)c5cccc(Cl)c5)c4)n3)cn2)CC1 [GSK1660437] | 0
20 | Cc1ccc(F)c(C(=O)Nc2cccc(-c3nn4ccccc4c3-c3ccnc(Nc4cccc(F)c4)n3)c2)c1F [GSK361061] | 0
21 | Cc1cccc(NC(=O)Nc2ccc(Oc3ncnc4ccn(C)c34)cc2)c1 | 0
22 | COc1cc(Nc2nccc(N3CCC(NC(=O)Nc4cccc(C(C)=O)c4)C3)n2)cc(OC)c1OC (centres unmarked) [GSK1379753] | 41
23 | C[C@@H](Oc1cc(-n2cnc3cc(-c4ccnc(NCCS(C)(=O)=O)c4)ccc32)sc1C(N)=O)c1ccccc1Cl [GSK907232] | 29
24 | COC(=O)Nc1nc2cc(Oc3ccc(NC(=O)Nc4cc(C(F)(F)F)ccc4F)cn3)ccc2[nH]1.Cl.Cl [GW681170] | 75
25 | Nc1ncnc2c1nc(-c1ccccc1)n2-c1ccccc1 [SKF-97293] | 0
26 | NCCCC(NC(=O)c1cc(Br)c(-c2ccnc3[nH]ccc23)s1)c1ccccc1.O=C(O)C(F)(F)F.O=C(O)C(F)(F)F (centres unmarked) [GSK1287544] | 0
27 | CSc1cccc2c(-c3ccncn3)c(-c3ccc(F)cc3)nn12 [GW514786] | 38
28 | CC(C)c1nc(-c2cccc(NS(=O)(=O)c3c(F)cccc3F)c2F)c(-c2ccnc(Nc3ccc(N4CCOCC4)nc3)n2)s1 [GSK2008607] | 0
29 | Cc1cccc(Nc2nc(N[C@H]3CCNC3)ncc2C(N)=O)c1.Cl [GSK2197149] | 19
30 | Nc1ncc(-c2ccc3nccc(-c4ccncc4)c3c2)cc1S(=O)(=O)N1CCOCC1 [GSK1627798] | 0
31 | COc1ccc(CNC(=O)NC2CCN(c3ccnc(Nc4ccc(F)cc4)n3)CC2)cc1 [GSK1379788] | 29
32 | O=C(Nc1n[nH]c2nc(-c3ccc(O)cc3)ccc12)C1CC1 [SB-710363] | 0
